Experimental data reported in PubChem BioAssay (NCATS).
Inconclusive results are not listed. Calls of active or inactive are those of the source. Unless noted, the call rests on the fitted dose curve; in most records, active means well fitted curve in the direction sought with a large enough effect; inconclusive means small, poorly fitted or top-dose-only effect, or another doubt; inactive means no such curve, though single readings can be large; an effect the other way counts as inactive or inconclusive.

Columns and labels:
[1] = target: Androgen receptor (Homo sapiens) (UniProt P10275); experiment: qHTS assay for small molecule antagonists of androgen receptor signaling (AID 588516; active means well fitted curve in the direction sought with a large enough effect in the signal ratio, with a control signal flat, not every such curve was filed as active; the % refers to the signal ratio)
In short: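 Cells were plated and incubated 5 h, compounds added in titration, then R1881 (10 nM final) as agonist. After 16 h at 37 C, CCF4 substrate was loaded for 2 h at room temperature and fluorescence measured.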

[2] = S16 Schwann cell viability assay (CellTiter-Glo assay) (AID 624031); further: nearly all actives have a fitted effect of over 70% in size; further: potency means the concentration at half of the fitted maximal effect
In short: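 Counter-screen for cytotoxicity: parental S16 rat Schwann cells lacking the PMP22 reporters, treated 24 h with compound, viability from cellular ATP by CellTiter-Glo luminescence, normalized to DMSO (0%) and no-cell wells.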

3D7 = experiment: qHTS profiling for inhibitors of Plasmodium falciparum proliferation (AID 504749); further: nearly all actives have a fitted effect of over 60% in size; further: potency means the concentration at half of the fitted maximal effect; conditions: P. falciparum in erythrocytes, SYBR Green DNA, 72 h; series mostly up to 28.7 µM
In short: (§1)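 Fluorescence of SYBR Green-bound parasite DNA, read at 485/535 nm, served as the growth measure. Infected erythrocytes were cultured with compound 72 h; artemisinin (0.29 uM) and DMSO wells defined the normalization range.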

CP185 = experiment: as above; conditions: P. falciparum in erythrocytes, SYBR Green DNA, 72 h; series mostly up to 28.7 µM
In short: as §1

CP191 = experiment: as above; conditions: P. falciparum in erythrocytes, SYBR Green DNA, 72 h; series mostly up to 28.7 µM
In short: as §1

CP192 = experiment: as above; conditions: P. falciparum in erythrocytes, SYBR Green DNA, 72 h; series mostly up to 28.7 µM
In short: as §1

CP250 = experiment: as above; conditions: P. falciparum in erythrocytes, SYBR Green DNA, 72 h; series mostly up to 28.7 µM
In short: as §1

CP252 = experiment: as above; conditions: P. falciparum in erythrocytes, SYBR Green DNA, 72 h; series mostly up to 28.7 µM
In short: as §1

CP256 = experiment: as above; conditions: P. falciparum in erythrocytes, SYBR Green DNA, 72 h; series mostly up to 28.7 µM
In short: as §1

CP268 = experiment: as above; conditions: P. falciparum in erythrocytes, SYBR Green DNA, 72 h; series mostly up to 28.7 µM
In short: as §1

CP291 = experiment: as above; conditions: P. falciparum in erythrocytes, SYBR Green DNA, 72 h; series mostly up to 28.7 µM
In short: as §1

CP297 = experiment: as above; conditions: P. falciparum in erythrocytes, SYBR Green DNA, 72 h; series mostly up to 28.7 µM
In short: as §1

CP305 = experiment: as above; conditions: P. falciparum in erythrocytes, SYBR Green DNA, 72 h; series mostly up to 28.7 µM
In short: as §1

CP315 = experiment: as above; conditions: P. falciparum in erythrocytes, SYBR Green DNA, 72 h; series mostly up to 28.7 µM
In short: as §1

CP325 = experiment: as above; conditions: P. falciparum in erythrocytes, SYBR Green DNA, 72 h; series mostly up to 28.7 µM
In short: as §1

CP329 = experiment: as above; conditions: P. falciparum in erythrocytes, SYBR Green DNA, 72 h; series mostly up to 28.7 µM
In short: as §1

DIV17 = experiment: as above; conditions: P. falciparum in erythrocytes, SYBR Green DNA, 72 h; series mostly up to 28.7 µM
In short: as §1

Dd2 = experiment: as above; conditions: P. falciparum in erythrocytes, SYBR Green DNA, 72 h; series mostly up to 28.7 µM
In short: as §1

JCK = experiment: as above; conditions: P. falciparum in erythrocytes, SYBR Green DNA, 72 h; series mostly up to 28.7 µM
In short: as §1

W2 = experiment: as above; conditions: P. falciparum in erythrocytes, SYBR Green DNA, 72 h; series mostly up to 28.7 µM
In short: as §1

Measured: Potency

Chain of Androgen receptor (Homo sapiens) (P10275 whole entry, looked up): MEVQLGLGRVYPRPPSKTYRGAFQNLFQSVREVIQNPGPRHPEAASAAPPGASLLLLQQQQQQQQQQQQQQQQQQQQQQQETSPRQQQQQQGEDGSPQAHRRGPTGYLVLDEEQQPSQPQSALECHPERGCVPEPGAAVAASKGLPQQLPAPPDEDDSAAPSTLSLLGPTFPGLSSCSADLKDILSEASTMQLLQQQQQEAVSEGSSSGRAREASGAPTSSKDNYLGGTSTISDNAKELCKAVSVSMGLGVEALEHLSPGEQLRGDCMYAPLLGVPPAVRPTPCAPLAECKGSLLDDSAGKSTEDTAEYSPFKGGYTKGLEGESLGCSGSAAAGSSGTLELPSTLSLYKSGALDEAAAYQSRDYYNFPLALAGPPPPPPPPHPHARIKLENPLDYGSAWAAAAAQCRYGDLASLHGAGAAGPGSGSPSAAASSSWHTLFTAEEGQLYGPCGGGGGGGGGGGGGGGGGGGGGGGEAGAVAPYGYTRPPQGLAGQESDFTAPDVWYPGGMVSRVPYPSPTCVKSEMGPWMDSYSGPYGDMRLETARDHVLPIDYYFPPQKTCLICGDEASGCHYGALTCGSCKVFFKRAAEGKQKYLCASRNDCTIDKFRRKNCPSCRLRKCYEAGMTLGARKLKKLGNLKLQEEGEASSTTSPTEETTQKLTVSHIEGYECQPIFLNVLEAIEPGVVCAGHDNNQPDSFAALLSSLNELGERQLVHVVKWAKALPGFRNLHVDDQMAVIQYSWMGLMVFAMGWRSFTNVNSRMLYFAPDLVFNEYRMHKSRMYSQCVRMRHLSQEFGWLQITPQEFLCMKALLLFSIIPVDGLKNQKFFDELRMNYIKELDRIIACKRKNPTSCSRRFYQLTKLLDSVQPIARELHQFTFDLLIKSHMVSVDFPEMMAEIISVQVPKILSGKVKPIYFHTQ

O=C(O)c1ccccc1C(c1ccc(O)cc1)c1ccc(O)cc1
inactive: [1]

CCC(=O)O[C@@H](OP(=O)(CCCCc1ccccc1)CC(=O)N1C[C@H](C2CCCCC2)C[C@H]1C(=O)O)C(C)C (stereo not given in full)
inactive: [2] | 3D7 | CP185 | CP191 | CP192 | CP250 | CP252 | CP256 | CP268 | CP291 | CP297 | CP305 | CP315 | CP325 | CP329 | DIV17 | Dd2 | JCK

CC1CCC(C(C)C)C(OC(=O)c2ccccc2O)C1 (stereo not given)
inactive: [2] | 3D7 | CP185 | CP191 | CP192 | CP250 | CP252 | CP256 | CP268 | CP291 | CP297 | CP305 | CP315 | CP325 | CP329 | DIV17 | Dd2 | JCK | W2

Cc1cc(CC(C)CC(C)(C)C)n(O)c(=O)c1 (stereo not given)
active: 3D7 2000 nM | CP185 1120 nM | CP191 1120 nM | CP192 2390 nM | CP250 1120 nM | CP252 2820 nM | CP256 1260 nM | CP268 2690 nM | CP291 1900 nM | CP297 1690 nM | CP305 2390 nM | CP315 3380 nM | CP325 2390 nM | CP329 1900 nM | DIV17 1510 nM | Dd2 7940 nM | JCK 11200 nM | W2 2130 nM

CC(C)CN(C[C@@H](OP(=O)(O)O)[C@H](Cc1ccccc1)NC(=O)O[C@@H]1CCOC1)S(=O)(=O)c1ccc(N)cc1
inactive: [2] | 3D7 | CP185 | CP191 | CP192 | CP250 | CP252 | CP256 | CP268 | CP291 | CP297 | CP305 | CP315 | CP325 | CP329 | DIV17 | Dd2 | JCK | W2

CO/N=C(/C(=O)N[C@@H]1C(=O)N2C(C(=O)O)=CCS[C@H]12)c1csc(N)n1
inactive: [2] | 3D7 | CP185 | CP191 | CP192 | CP250 | CP252 | CP256 | CP268 | CP291 | CP297 | CP305 | CP315 | CP325 | CP329 | DIV17 | Dd2 | JCK | W2

CCC(C)n1ncn(-c2ccc(N3CCN(c4ccc(OCC5COC(Cn6cncn6)(c6ccc(Cl)cc6Cl)O5)cc4)CC3)cc2)c1=O (stereo not given)
inactive: [2] | CP185 | CP191 | CP192 | CP250 | CP252 | CP256 | CP268 | CP291 | CP297 | CP305 | CP315 | CP325 | CP329 | DIV17 | JCK
active: 3D7 3160 nM | W2 2130 nM

COc1ccc2nc(N)sc2c1
inactive: [1]

CCCN(CCC)C(=O)SCC
inactive: [1]

CN1CC[C@H](CN2c3ccccc3Sc3ccccc32)C1
inactive: CP192 | CP315 | CP329
active: [2] 36100 nM | CP191 10000 nM | CP252 11200 nM | CP256 8910 nM | CP268 15100 nM | CP291 15100 nM | CP297 6750 nM | CP305 15100 nM | CP325 15100 nM | DIV17 5360 nM | Dd2 3550 nM | W2 1900 nM

C/C=C\c1ccc(OC)cc1
inactive: [2] | 3D7 | CP185 | CP191 | CP192 | CP250 | CP252 | CP256 | CP268 | CP291 | CP297 | CP305 | CP315 | CP325 | CP329 | DIV17 | Dd2 | JCK | W2

C1OCOCO1
inactive: [2] | 3D7 | CP185 | CP191 | CP192 | CP250 | CP252 | CP256 | CP268 | CP291 | CP297 | CP305 | CP315 | CP325 | CP329 | DIV17 | Dd2 | JCK | W2

CC(C)=CCCC(C)CCO (stereo not given)
inactive: [1]

CC(C)(CO)C(O)C(=O)NCCCC(=O)O (stereo not given)
inactive: [2]

CN(C)CCCCCCN(C)C
inactive: [2] | 3D7 | CP185 | CP191 | CP192 | CP250 | CP252 | CP256 | CP268 | CP291 | CP297 | CP305 | CP315 | CP325 | CP329 | DIV17 | Dd2 | JCK | W2

Cc1c(N=C=O)cccc1N=C=O
inactive: [1]

NC1=NC(S)C2N=CN=C2N1 (stereo not given)
inactive: 3D7 | CP185 | CP192 | CP250 | CP268 | CP291 | CP297 | CP305 | CP315 | CP325 | CP329 | DIV17 | Dd2 | JCK | W2

CCCCC(CC)CN (stereo not given)
inactive: [1]

c1ccc2c(c1)c1cccc3ccc4cccc2c4c31
inactive: [1]

S=C1NC=NC2N=CNC12 (stereo not given)
inactive: [2] | 3D7 | CP185 | CP191 | CP250 | CP252 | CP256 | Dd2 | JCK | W2

CCO
inactive: [1]

Cc1cccc([N+](=O)[O-])c1C
inactive: [1]

c1ccc2c(c1)[nH]c1ccccc12
inactive: [1]

O=C(O)c1cc(O)c2c(c1)[C@H]([C@H]1c3cc(C(=O)O)cc(O)c3C(=O)c3c(O[C@@H]4OC(CO)C(O)C(O)C4O)cccc31)c1cccc(O[C@@H]3OC(CO)C(O)C(O)C3O)c1C2=O (stereo not given in full)
inactive: [2] | 3D7 | CP185 | CP191 | CP250 | CP252 | CP256 | Dd2 | JCK | W2

C=Cc1ccccc1Cl
inactive: [1]
